According to PubChem BioAssay AID1671193 (National Center for Advancing Translational Sciences (NCATS), 2021):
About 180 (0.12%) of roughly 150,000 compounds were called active. Not shown: some 6% with an inconclusive outcome. The sample holds actives, similar compounds and a random draw of the others, so the mix is not that of the screen. Unmarked numbers belong to inactive results. Calls follow the shape of the dose curve; as a rule, active = well fitted cell-killing curve with a large enough effect; inconclusive = small, poorly fitted or top-dose-only effect, or effect the other way; inactive = flat fitted curve, though single readings scatter.

Test: GF-AFC viability counterscreen for inhibitors of alpha-synuclein gene (SNCA) expression; also: nearly all actives have a fitted effect of over 30% in size
Conditions: HEK-293-SNCA-luc viability, GF-AFC fluorescence, 24 h; series mostly up to 57.1 µM; activity change, negative = cytotoxicity: at the top concentration
Source text: Assay Submitter (PI): Daniel R. Scoles Ph.D.
Department of Neurology, University of Utah, Salt Lake City, Utah
Accumulation of alpha-synuclein is a main underlying pathological feature of Parkinson's disease (PD) and alpha-synucleinopathies, for which lowering expression of the alpha-synuclein gene (SNCA) is a potential therapeutic avenue. Using a cell-based luciferase reporter of SNCA expression we performed a quantitative high throughput screen (qHTS) of 155,885 compounds in dose response. The screening assay was generated using genome editing to insert the luciferase gene downstream and in frame of the SNCA gene in HEK-293 cells (1). A viability counterscreen using GF-AFC was used to eliminate cytotoxic and false positive compounds. After in silico analysis (clustering, removal of frequent hitter nuisance chemotypes), inhibitor compounds from the primary screen were selected for follow up and re-tested at 11-doses in the SNCA-luc cells (luciferase and GF-AFC confirmation), and in CMV-luc expressing cell line to flag general transcriptional repressors.
Described herein are the results of the GF-AFC viability counterscreen for SNCA inhibitors; inactivity (no decrease in fluorescence signal, not cytotoxic) is the desired output for this assay.
1. Dansithong, W., Paul, S., Scoles, D. R., Pulst, S. M., and Huynh, D. P. (2015) Generation of SNCA Cell Models Using Zinc Finger Nuclease (ZFN) Technology for Efficient High-Throughput Drug Screening. PLoS ONE 10, e0136930.
SEQUENCE No. (e.g., 1, 2, 3, etc.); […] (e.g., Cells, Incubation, Reagent, etc.); VALUE; DESCRIPTION
1; Cells; 4 uL; Dispense 1500 HEK-293-SNCA-luc cells/well into Greiner 1536-well white / solid bottom tissue culture treated plate. The plate was covered with metal lids with gas-exchange holes.
2; Incubate; 24 hours; Incubate at 37C, 5% CO2, 95% RH.
3; Compounds; 23 nL; Compounds and controls were transferred via a Kalypsys Pin Tool (Wako USA) equipped with a 1536-slotted pin array. The plate was covered with metal lids with gas-exchange holes.
4; Incubate; 24 hours; Incubate at 37C, 5% CO2, 95% RH.
5; Dispense; 1 uL; Dispense Gly-Phe-7-amino-4-trifluoromethylcoumarin (GF-AFC, prepared at 125 uM in PBS) was added. The plate was covered with metal lids with gas-exchange holes.
6; Incubate; 30 min; Incubate at 37C, 5% CO2.
7; Detector; Fluorescence; Measure fluorescence with ViewLux microplate reader (PerkinElmer) equipped with 405/10 excitation and 540/25 emission filters.
8; Dispense; 3 uL; Dispense ONE-Glo ([…]) lucifase detection reagent was added to each well. Plates were covered with metal lids with gas-exchange holes.
9; Incubate; 15 min; Incubate at room temperature.
10; Detector; Luminescence; Measure luminescence with ViewLux microplate reader (PerkinElmer) equipped with clear filters.
NOTES (numbers refer to sequence above)
1; HEK-293-SNCA-luc were cultured and suspended in phenol-red free DMEM (4.5 g/L glucose, 25 mM HEPES, cat #21063 (Thermo)).
3; Compounds were added to the assay plate in an 11-point intra plate dose response, 1:3 titration in DMSO with a final concentration range of […]. Vehicle-only plates, with DMSO being pin-transferred to every well, were inserted at the beginning of screening runs to confirm expected assay performance. Activity was normalized to wells containing medium only (-100% activity, full inhibition) and SNCA-luc cells treated with DMSO vehicle control (0% activity), contained on the same plate as test samples.
10; Signals were analyzed, and dose-response curves were fit using the Hill equation. Compounds in curve classes -1.1, -1.2, -2.1, -2.2 in the SNCA-luc assay were considered active. Compounds were eliminated from further consideration if also active (curve class -1.1, -1.2, -1.3, -1.4, -2.1, -2.2, -2.3, -2.4) in the GF-AFC cytotoxicity assay.
Potency is read from the fitted curve at half-maximal effect.

SMILES | activity change, negative = cytotoxicity | Potency
O=C(NC1CCCc2c1[nH]c1c(Cl)cccc21)c1ccco1 (centres undefined) | -11.1% | –
CCc1ccccc1NC(=O)N1CCCC(Cn2c(C)nc3cccnc32)C1 (centres undefined) | 0.623% | –
O=C(NC1CCN(c2ccnc3ccnn23)C1)c1ccccc1F (centres undefined) | 2.27% [at 87.6 µM] | –
COc1ccccc1-c1nc(C(=O)NCc2cccs2)n2ccncc12 | 28.7% | –
COc1cccc(-c2cc(-c3nc(-c4ccc5nc[nH]c5c4)no3)[nH]n2)c1 | -0.573% | –
O[C@H]1[C@H](NCc2ccco2)[C@H]2CO[C@H](O2)[C@@H]1N1CCC(Cc2ccccc2)CC1 | 4.17% [at 87.6 µM] | –
Cc1cccc(OCC2CCCN(c3ncncn3)C2)c1 (centres undefined) | 2.2% | –
Cc1ccc(CSc2oc(-c3cccs3)nc2S(=O)(=O)c2ccc(C)cc2)cc1 | 9.59% | –
CC(C)Cc1ccc(CN2CCC3(CC2)Cc2ccccc2CNC3=O)cc1 | -13.9% | –
O=C(NCc1cccc(C(F)(F)F)c1)c1nn(CCOc2ccccc2)c2c1CNCC2 | -4.06% | –
COc1cccc(-c2cc(C3CCN(C(=O)Nc4ccccc4C)CC3)[nH]n2)c1 | 5.76% | –
O=C1Nc2ccccc2CC12CCCN2Cc1ccccc1 (centres undefined) | -8.5% [at 87.6 µM] | –
COc1ccc(-c2noc(C(=O)O)c2[C@@H](C)NS(=O)(=O)c2ccccc2)cc1 | 2.71% [at 87.6 µM] | –
CCSc1ncc(Cl)c(C(=O)Nc2cc(C)ccc2C)n1 | -4.44% | –
Cc1noc2c(Nc3ccc(Cl)cc3)cc(-c3cccnc3)nc12 | -15.1% [at 87.6 µM] | –
Cc1ccc(S(=O)(=O)N2CCCN(C)c3ccccc32)cc1Cl | -17.9% | –
CC(C)c1nc(-c2ccc(OC3CCN(C(=O)CCc4nc5ccccc5[nH]4)C3)cc2)no1 (centres undefined) | -18.1% | –
CCOC(=O)c1cccc(NC(=O)c2ccc3c(c2)N(C)C2CCCCN2C3=O)c1 (centres undefined) | 4.91% [at 12.5 µM] | –
CCOC(=O)C1CCN(C(=O)C2CCc3nnc(CN[S+](C)(=O)[O-])n32)CC1 (centres undefined) | -2.85% | –
COc1nc2nc(CC3CC3)n(C)c2cc1-c1cccc(NC(C)=O)c1 | -14.5% [at 87.6 µM] | –
Cc1ccc(-c2noc([C@@H]3Cc4nc[nH]c4CN3Cc3cccc(C#N)c3)n2)cc1 | -20.9% [at 87.6 µM] | –
CCOC(=O)C1CCCN(C(=O)c2c(C)oc3c2CN(Cc2ccc(C)cc2)CC3)C1 (centres undefined) | 1.84% | –
O=C(C1CC=CC1)N1CCC2(CC1)NCCc1c2[nH]c2ccccc12 | -15.1% [at 12.5 µM] | –
COc1ccc(OC)c2nc(-c3cccc(C)c3)c(CN3CCCC(O)C3)cc12 (centres undefined) | -18% | –
COc1ccc(CN2CC(Oc3ccc(F)c(F)c3)C2)cc1 | 6.04% | –

SMILES | activity change, negative = cytotoxicity | Potency
CCCS(=O)(=O)c1ncc(Cl)c(C(=O)Nc2scc(-c3ccccc3)c2C(=O)OCC)n1 | -14.4% | –
Cc1cccnc1CN1CCN(C(=O)Cn2nnnc2CN2CCCC2)CC1 | -3.36% | –
CCOc1ccc(CC(=O)N2CCC(C3CCN(C(=O)NC)CC3)C2)cc1 (centres undefined) | 6.55% [at 12.5 µM] | –
O=C(C1CCCC1)N1CCc2nc(C3CC3)nc(-c3ccc(O)cc3)c2C1 | -12.3% | –
O=C(C1CCCC1)N1C[C@@H](CO)[C@H](c2ccncc2)C1 | – | 20 µM (active)
CCc1cccc(NC(=O)N2[C@@H]3CC[C@H]2CC(NC(=O)c2ccc(F)cc2)C3)c1 (some centres undefined) | -25.3% | –
CCOc1ccccc1CN1CCC(Cc2nc(-c3cccnc3)n[nH]2)C1 (centres undefined) | -0.241% | –
O=C(CCc1ccnc(N2CCCC2)c1)N1CCN(c2ccccc2)CC1 | 0.0928% | –
Cc1cccc(CN2CCCN(Cc3ccncc3)C(c3ccccc3)CC(=O)NCC2)c1 (centres undefined) | -16.1% | –
Cc1cccc(-c2nc3ccc(C(=O)N4C(C)CCCC4C)cc3o2)n1 (centres undefined) | 4.64% [at 87.6 µM] | –
COc1ccc2cc(CN3CCNC(=O)C3C)c(-c3cccs3)nc2c1 (centres undefined) | -3.98% | –
O=c1cc(-c2ccccn2)oc2c(-c3ccccc3F)nccc12 | -4.35% [at 87.6 µM] | –
COCCC1(NS(C)(=O)=O)CCN(C(=O)c2ccc(OC)nc2OC)CC1 | 0.208% | –
CC1(CCCCc2ccccc2)COc2ccc(C(=O)N3CCNC(=O)C3)cc2N1 (centres undefined) | 10.4% [at 87.6 µM] | –
COc1ccc(S(=O)(=O)N2C[C@@H]3C[C@H](C2)c2c(NC(=O)C4CCCCC4)ccc(=O)n2C3)cc1 | -4.88% | –
Cc1cccc(C(=O)N2CCC(OC3CCN(Cc4ccccc4)CC3)CC2)c1 | -20.7% | –
O=C(c1cccc(O)c1)N1CCNc2cnc(Nc3cccc(F)c3)nc2C1 | -14.6% [at 87.6 µM] | –
COc1ccc(NC(=O)C2(C)CN(C)Cc3ccc(Nc4cccc(OC)c4)nc32)cc1 (centres undefined) | -18.7% [at 87.6 µM] | –
COc1ccc2c(c1)OCC(C(=O)NCc1cc3cc(OC)ccc3[nH]1)C2 (centres undefined) | -0.849% | –
O=C(NCc1ccccc1F)c1nc2cccnc2n(C2CC2)c1=O | -13.2% [at 87.6 µM] | –
Cc1cc(N2CCC3(CC2)CC(c2ccccc2)C(=O)N3C)ncn1 (centres undefined) | 6.83% | –
COC(=O)C1=C(C)N=C2SC=C(CC(=O)N3CCCC3)N2C1c1cccc(F)c1 (centres undefined) | -2.14% | –
COc1ccc(NC(=O)N2CCCC(Cc3noc(-c4ccccc4)n3)C2)cc1 (centres undefined) | -21.5% | –
COc1cccc(-c2cn3c(n2)N(C(=O)Cc2ccccc2)CCC3)c1 | 4.12% | –
